A short description of test [1]: qHTS profiling of the MIPE4 collection as inhibitors of Plasmodium falciparum (DD2) proliferation (AID 743345; call rule not given here). To be noted: P. falciparum Dd2 in erythrocytes, SYBR Green DNA, 72 h; at 28.5 µM (top of the series) unless noted. In a few lines: (§1)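 Parasite DNA was quantified by SYBR Green I fluorescence (ex 485, em 535 nm) after overnight lysis in saponin/Triton buffer at room temperature. Cultures at 0.3% parasitemia and 2.5% hematocrit were first exposed to compound for 72 h at 37 C; signals were normalised to artemisinin (0.29 uM) and vehicle wells.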

Test [2] can be described thus: qHTS profiling of the MIPE4 collection as inhibitors of Plasmodium falciparum (DD2) proliferation (Rep 2) (AID 743346; call rule not given here). To be noted: P. falciparum Dd2 in erythrocytes, SYBR Green DNA, 72 h; at 28.5 µM (top of the series) unless noted. Summed up:
as §1

The nature of test [3]: qHTS profiling of the MIPE4 collection as inhibitors of Plasmodium falciparum (HB3) proliferation (AID 743347; call rule not given here;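 also: plate controls were DMSO vehicle wells for no effect and artemisinin wells for full effect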). The note with it: P. falciparum HB3 in erythrocytes, SYBR Green DNA, 72 h; at 28.5 µM (top of the series) unless noted. Summed up: as §1
For orientation: Quantitative high-throughput screening tests each substance at several concentrations.

Test [4] is described as follows: High-throughput drug toxicity screening in the BPDCN cell line Gen2.2 (AID 1224824; call rule not given here;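 also: cells exposed to compounds for 48 h before reading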). The note with it: Gen2.2 BPDCN cells; at 45.8 µM (top of the series) unless noted. In a few lines: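 Gen2.2 cells (500/well) in phenol red-free RPMI with 10% FBS were exposed to compounds for 48 h at 37 °C, 5% CO2. Viability was read by CellTiter-Glo luminescence and normalized to DMSO (100%) and 9.2 uM bortezomib (0%).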

A short description of test [5]: High-throughput drug toxicity screening in the BPDCN cell line Cal-1 (AID 1224825; call rule not given here). The note with it: Cal-1 BPDCN cell viability, qHTS; at 45.8 µM (top of the series) unless noted. Summed up:
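Viability of the BPDCN line Cal-1 is measured as ATP-based luminescence (CellTiter-Glo) following 48 h incubation with compounds. Percent activity uses DMSO-treated wells as 100% and 9.2 uM bortezomib as 0%.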

The nature of test [6]: qHTS assay for measurement of the activity of small molecule inhibitors on Zika virus induced Caspase-3 activity in human iPSC derived neural progenitor cells (hNPCs) (AID 1224857). Also: % of control where 0% means no effect; nearly all actives have a fitted effect of over 65% in size. In a few lines: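 Human iPSC-derived neural progenitor cells pretreated 1 hr with compounds, then infected with Zika virus (2 FFU/cell) for 6 hours at 37 C. Caspase-3/7 measured by Caspase-Glo luminescence; % inhibition calculated from induction scaled to uninfected (0%) and infected (100%) wells.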

A short description of test [7]: qHTS Screen of the MIPE 4.0 Collection Against Ewings Sarcoma (RDES) (AID 1259252). Also: nearly all actives have a fitted effect of over 35% in size. Also: potency is read from the fitted curve at half-maximal effect. In a few lines:
(§2)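 Measured: ATP luminescence (CellTiter-Glo) 10 min after reagent addition, following 48 h drug treatment. Relative luciferase units converted to percent activity, with no-cell wells as full and DMSO wells as zero inhibition.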

Test [8] in a line: qHTS Screen of the MIPE 4.0 Collection Against Ewings Sarcoma (TC71) (AID 1259253). Also: nearly all actives have a fitted effect of over 40% in size. Also: potency is read from the fitted curve at half-maximal effect. Summed up: as §2
Test [9] can be described thus: qHTS Screen of the MIPE 4.0 Collection Against Ewings Sarcoma (EW8) (AID 1259255). Also: nearly all actives have a fitted effect of over 35% in size. Also: potency is read from the fitted curve at half-maximal effect.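 As to viability: 100% = DMSO-treated cells and 0% = medium-only wells without cells.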 In a few lines: as §2
The nature of test [10]: qHTS assay for measurement of the activity of small molecule inhibitors on Zika virus induced Caspase-3 activity in human astrocytoma cells (AID 1224859).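 Also: plate controls were ZIKV-infected untreated cells for no effect and uninfected cells for full effect.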 In a few lines: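 SNB-19 astrocytoma cells, 250/well, pretreated 1 h with compounds, then Zika virus at 2 FFU/cell for 6 h at 37 C; Caspase-Glo 3/7 luminescence after 30 min; percent inhibition normalised to uninfected and infected controls.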

Results filed as inconclusive are left out. The source made the active and inactive calls. Unless noted, calls follow the shape of the dose curve; as a rule, active = well fitted inhibition curve with a large enough effect; inconclusive = small, poorly fitted or top-dose-only effect; inactive = no such curve, though single readings can be large or run the other way.

We go through 10 compounds from PubChem BioAssay (NCATS).

As for `CN(CC(=O)N(Cc1ccc(C2CCCCC2)cc1)c1ccc(C(=O)O)c(O)c1)S(=O)(=O)c1c(F)c(F)c(F)c(F)c1F`, in [1], the parasite growth remaining, % of DMSO control (lower = more inhibition) was found to be 95.9%. Moreover, the parasite growth, % of control (lower = inhibition) in test [2] came to 53.5%. Further, in test [3], the growth, % of control turned out to be 27.9%. Moreover, in [4], the cell viability, % of control (lower = more cytotoxic) came to 52.5%. For the same compound, the viability (% of control) in test [5] worked out at 3.33%. Further, the Potency result in [6] was “inactive”. The results for the Potency in test [7], in test [8] and in test [9] were 18.7 µM (active), 8.33 µM (active) and 9.35 µM (active), respectively.

On to `O=C(Nc1ccc(Oc2ccnc3[nH]ccc23)c(F)c1)c1cccn(-c2ccc(F)cc2)c1=O`, for which, in test [1], the parasite growth remaining, % of DMSO control (lower = more inhibition) was 69.1%. Besides, the parasite growth, % of control (lower = inhibition) in [2] was 29.2%. The compound also had a growth, % of control in [3] of 7.02%. Besides, the cell viability, % of control (lower = more cytotoxic) in [4] was 83%. Further, in test [5], the viability (% of control) is 87.2%. Further, the Potency entry in test [6], in test [7], in [8] and in test [9] was “inactive” each time.

In the case of `OC[C@H]1OC(O)C[C@@H](O)[C@H]1O` (stereo not given in full), in test [3], the growth, % of control came to 86.6%. Besides, the cell viability, % of control (lower = more cytotoxic) in test [4] is 118%. Also, the viability (% of control) in test [5] stood at 115%. Also, the Potency result in test [6], in test [10], in test [8] and in test [9] was “inactive” each time.

For `CC(C)(C)[N+]([O-])=Cc1ccc(S(=O)(=O)O)cc1S(=O)(=O)O`, the parasite growth remaining, % of DMSO control (lower = more inhibition) in test [1] came to 92.1%. Besides, the parasite growth, % of control (lower = inhibition) in [2] was 85.8%. The compound also yielded a growth, % of control in test [3] of 63%. Further, in [4], the cell viability, % of control (lower = more cytotoxic) worked out at 133%. Also, in test [5], the viability (% of control) is 111%. Also, the Potency entry in test [6], in [10], in test [8] and in test [9] was “inactive” in each case.

Take `CC(C=CC(=O)NO)=C[C@@H](C)C(=O)c1ccc(N(C)C)cc1`: the parasite growth remaining, % of DMSO control (lower = more inhibition) in [1] was 7.38%. Moreover, the parasite growth, % of control (lower = inhibition) in test [2] was found to be 9.43%. In addition, in test [3], the growth, % of control is 3.58%. Also, the cell viability, % of control (lower = more cytotoxic) in [4] was determined as 2.63%. Besides, the viability (% of control) in [5] was determined as 2.32%. Also, the Potency entry in test [6] is “inactive”. Besides, the Potency in test [7] is 0.526 µM (active); in [8], 0.743 µM (active); in test [9], 0.187 µM (active).

For `CC(=CC(=O)Nc1ccccc1C(=O)O)c1ccc2ccccc2c1`, in test [1], the parasite growth remaining, % of DMSO control (lower = more inhibition) came to 110%. Besides, the parasite growth, % of control (lower = inhibition) in test [2] was determined as 133%. This compound had a growth, % of control in test [3] of 674%. In addition, in test [4], the cell viability, % of control (lower = more cytotoxic) is 115%. Also, the viability (% of control) in [5] is 77.7%. In addition, the Potency entry in test [6] and in test [10] was “inactive” in each case. For the same compound, the Potency is 13.2 µM (active) in test [8] and 10.5 µM (active) in [9].

With `O=C(NC1CC1)c1cccc(-c2ccc3c(NC(=O)C4CC4)n[nH]c3c2)c1`, in [1], the parasite growth remaining, % of DMSO control (lower = more inhibition) worked out at 96.7%. Further, the parasite growth, % of control (lower = inhibition) in [2] is 59.5%. Also, in [4], the cell viability, % of control (lower = more cytotoxic) is 224%. Further, the viability (% of control) in test [5] was found to be 17.8%. Besides, the Potency result in test [6] is “inactive”. Further, the Potency is 1.32 µM (active) in [7], 1.32 µM (active) in test [8] and 3.72 µM (active) in test [9].

With `CC(=O)O[C@@]12CO[C@H]1C[C@H](O)[C@@]1(C)C(=O)[C@H](O)C3=C(C)[C@@H](OC(=O)C(O)[C@@H](NC(=O)OC(C)(C)C)c4ccccc4)C[C@@](O)([C@@H](OC(=O)c4ccccc4)[C@@H]21)C3(C)C` (stereo not given in full), the parasite growth remaining, % of DMSO control (lower = more inhibition) in test [1] stood at 18.8%. Also, the parasite growth, % of control (lower = inhibition) in test [2] turned out to be 30.4%. This compound yielded a growth, % of control in test [3] of 4.16%. In test [4], the cell viability, % of control (lower = more cytotoxic) was found to be 22.4%. Besides, in test [5], the viability (% of control) stood at 8.89%. In addition, the Potency result in test [6], in [10], in test [8] and in [9] was “inactive” throughout.

Turning to `CCOc1cc2c(c(F)c1OCC)C(=N)N(CC(=O)c1cc(N3CCOCC3)c(OC)c(C(C)(C)C)c1)C2`, the parasite growth remaining, % of DMSO control (lower = more inhibition) in test [1] worked out at 7.24%. In addition, the parasite growth, % of control (lower = inhibition) in test [2] stood at 11.7%. Besides, the cell viability, % of control (lower = more cytotoxic) in test [4] amounted to 4.1%. The viability (% of control) in [5] stood at 2.82%. Also, the Potency result in [6] was “inactive”. Moreover, the results for the Potency in test [7], in test [8] and in test [9] were 9.35 µM (active), 10.5 µM (active) and 13.2 µM (active), respectively.

Take `C[C@]12CC[C@@H]3c4ccc(O)cc4CC[C@H]3[C@H]1CC[C@H]2O`: the parasite growth remaining, % of DMSO control (lower = more inhibition) in test [1] worked out at 93.3%. The parasite growth, % of control (lower = inhibition) in test [2] worked out at 74%. Moreover, in [4], the cell viability, % of control (lower = more cytotoxic) is 50.6%. In addition, the viability (% of control) in test [5] came to 12.5%. In test [6], the Potency result is “inactive”. The values for the Potency in [7], in test [8] and in [9] were 8.33 µM (active), 16.6 µM (active) and 18.7 µM (active), respectively.
